Consider 27 compounds from PubChem BioAssay (NCATS).

Test [1] can be described thus: Primary qHTS for Huh7 cytotoxicity: counterscreen for inhibitors of MERS-S pseudotyped particle cell entry (AID 1479147). Particulars: cell viability read-out; series mostly up to 57.1 µM.
Test [2] can be described thus: Primary qHTS for inhibitors of MERS-S pseudo-typed particle cell entry (AID 1479149). Further: nearly all actives have a fitted effect of over 60% in size. Further: potency means the concentration at half of the fitted maximal effect. On activity change, negative = inhibition: on the % scale 0 is the no-effect control and ±100 the full control effect. Particulars: MERS-S pseudotyped particle entry, luciferase; series mostly up to 57.1 µM. (qHTS replaces the single test concentration by a dilution series.)
Test [3] is described as follows: Primary qHTS for Vero E6 cytotoxicity: counterscreen for inhibitors of SARS-S pseudo-typed particle cell entry (AID 1479150). The settings on record: cell viability; series mostly up to 57.1 µM.
A short description of test [4]: Cytotoxicity counterscreen for inhibitors of SARS-CoV-2 cell entry (AID 1645845). Further: nearly all actives have a fitted effect of over 50% in size. Further: potency means the concentration at half of the fitted maximal effect. The settings on record: cell viability (SARS-CoV-2 entry assay cells); series mostly up to 57.1 µM. An outline of the steps:
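48 h compound treatment (after 1 h preincubation), HEK293-ACE2 cells, 37 C/5% CO2; ATP luminescence endpoint; normalized to cell wells and media blanks.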

Test [5] can be described thus: Primary qHTS to identify inhibitors of SARS-CoV-2 cell entry (AID 1645846). Further: nearly all actives have a fitted effect of over 45% in size. Further: potency means the concentration at half of the fitted maximal effect. Particulars: SARS-CoV-2 pseudovirus cell entry assay, luminescence; activity change, negative = inhibition: at 57.1 µM (top of the series) unless noted; series mostly up to 57.1 µM. The gist of the method: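 HEK293-ACE2 (Expi293F, stable hACE2), 1500 cells/well, o/n 37C; cpd 23 nL pin, 1 h; MLV-PP w/ SARS-CoV-2-S (Wuhan-Hu-1, Δ19 C-term); 48 h 37C; Bright-Glo luminescence; normalized vs S-PP and bald PP.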

Where “and” joins values, the source holds several entries; their conditions need not be identical. Identical values can stand only once. Results filed as inconclusive are left out. Calls of active or inactive are those of the source. The call rests on the fitted dose curve.

Take `Cc1nccn1CC1CCc2c(c3ccccc3n2C)C1=O` (stereo unspecified): the Potency result in test [1], in test [2], in test [3] and in test [4] was “inactive” in each case. Moreover, the activity change, negative = inhibition in test [5] was -12.3%.

`C[C@@H]1C[C@H]2[C@@H]3CCC4=CC(=O)C=C[C@]4(C)[C@@]3(F)[C@@H](O)C[C@]2(C)[C@@]1(O)C(=O)CO`: the Potency entry in test [1], in test [2], in test [3] and in test [4] was “inactive” in each case.

With `Nc1ccc(O)c(C(=O)O)c1`, the Potency entry in test [1], in test [2], in test [3] and in test [4] was “inactive” throughout. In addition, the activity change, negative = inhibition in test [5] was found to be 2.37%.

On to `CCC(=O)O[C@H]1[C@H](O[C@@H]2[C@@H](C)[C@H](O[C@H]3C[C@@](C)(OC)[C@@H](O)[C@H](C)O3)[C@@H](C)C(=O)O[C@H](CC)[C@@](C)(O)[C@H](O)[C@@H](C)C(=O)[C@H](C)C[C@@]2(C)O)O[C@H](C)C[C@@H]1N(C)C`, for which the Potency entry in test [1], in test [2], in test [3] and in test [4] was “inactive” throughout.

`Cc1nc2n(c(=O)c1CCN1CCC(c3noc4cc(F)ccc34)CC1)CCC[C@H]2O`: the Potency entry in test [1], in test [2], in test [3] and in test [4] was “inactive” each time.

For `CN(CCOc1ccc(CC2SC(=O)NC2=O)cc1)c1ccccn1` (stereo unspecified), the Potency result in test [1], in test [2], in test [3] and in test [4] was “inactive” each time.

Consider `CC(=O)N[C@@H](CS)C(=O)O`, for which the Potency entry in test [1], in test [2], in test [3], in test [4] and in test [5] was “inactive” throughout.

Consider `CN1CCC[C@@H]1Cc1c[nH]c2ccc(CCS(=O)(=O)c3ccccc3)cc12`, for which the Potency entry in test [1], in test [2], in test [3] and in test [4] was “inactive” each time.

In the case of `COc1cc(Cc2cnc(N)nc2N)cc(OC)c1OC`, the Potency entry in test [1], in test [2], in test [3], in test [4] and in test [5] was “inactive” throughout.

As to `O=c1[nH]cnc2c1ncn2[C@H]1CC[C@@H](CO)O1`, the Potency entry in test [1], in test [2], in test [3], in test [4] and in test [5] was “inactive” throughout.

Take `CCCCS(=O)(=O)N[C@@H](Cc1ccc(OCCCCC2CCNCC2)cc1)C(=O)O`: the Potency entry in test [1], in test [2], in test [3], in test [4] and in test [5] was “inactive” in each case.

`CO[C@H]1C=CO[C@@]2(C)Oc3c(C)c(O)c4c(O)c(c(/C=N/N5CCN(C)CC5)c(O)c4c3C2=O)NC(=O)/C(C)=C\C=C[C@H](C)[C@H](O)[C@@H](C)[C@@H](O)[C@@H](C)[C@H](OC(C)=O)[C@@H]1C`: the Potency entry in test [1], in test [2], in test [3] and in test [4] was “inactive” in each case.

For `C[C@@H](c1ncncc1F)C(O)(Cn1cncn1)c1ccc(F)cc1F` (stereo partly specified), the Potency entry in test [1], in test [2], in test [3] and in test [4] was “inactive” in each case. Moreover, the activity change, negative = inhibition in test [5] was -1.38%.

As for `CN(C)CCc1c[nH]c2ccc(CS(=O)(=O)N3CCCC3)cc12`, the Potency result in test [1], in test [2], in test [3] and in test [4] was “inactive” each time.

As for `Cn1cc[nH]c1=S`, the Potency entry in test [1], in test [2], in test [3], in test [4] and in test [5] was “inactive” each time.

Regarding `O=c1[nH]cc(F)c(=O)[nH]1`, the Potency entry in test [1], in test [3] and in test [4] was “inactive” each time. The Potency was 8.91 µM (active) in test [2]; 11.2 µM (active) and 14.1 µM (active) in test [5].

As for `CN(C/C=C/C#CC(C)(C)C)Cc1cccc2ccccc12`, the Potency entry in test [1], in test [2], in test [3] and in test [4] was “inactive” in each case.

With `Cc1[nH]cnc1CN1CCc2c(c3ccccc3n2C)C1=O`, the Potency result in test [1], in test [2], in test [3] and in test [4] was “inactive” throughout.

Take `COC(=O)C(c1ccccc1Cl)N1CCc2sccc2C1` (stereo unspecified): the Potency entry in test [1], in test [2], in test [3], in test [4] and in test [5] was “inactive” throughout.

For `CN1CCN(C2=Nc3cc(Cl)ccc3Nc3ccccc32)CC1`, the Potency entry in test [1], in test [2], in test [3] and in test [4] was “inactive” each time.

Take `CN/C(=C\[N+](=O)[O-])NCCSCc1ccc(CN(C)C)o1`: the Potency result in test [1], in test [2], in test [3], in test [4] and in test [5] was “inactive” throughout.

`N[C@@H](C(=O)N[C@@H]1C(=O)N2C(C(=O)O)=C(Cl)CS[C@H]12)c1ccccc1`: the outcome is “inactive [at 11.4 µM]” in test [1]; “inactive [at 11.4 µM]” in test [2]; “inactive [at 11.4 µM]” in test [3]; “inactive [at 11.3 µM]” in test [4]; “inactive [at 11.3 µM]” in test [5].

In the case of `Cc1cccc(C)c1OCC(C)N` (stereo unspecified), the Potency result in test [1], in test [2], in test [3] and in test [4] was “inactive” throughout. The activity change, negative = inhibition in test [5] was -0.301%.

Take `CCOC(=O)C1=C(C)NC(C)=C(C(=O)OC)C1c1cccc(Cl)c1Cl` (stereo unspecified): the Potency entry in test [1], in test [2], in test [3] and in test [4] was “inactive” in each case.

Turning to `O=c1n(CCCN2CCN(c3cccc(Cl)c3)CC2)nc2ccccn12`, the Potency result in test [1], in test [2], in test [3] and in test [4] was “inactive” throughout.

Consider `CC(=O)Oc1cc2c(s1)CCN(C(C(=O)C1CC1)c1ccccc1F)C2` (stereo unspecified), for which the Potency result in test [1], in test [2], in test [3] and in test [4] was “inactive” in each case.

As for `CC(=O)O[C@@]12CO[C@@H]1C[C@H](O)[C@@]1(C)C(=O)[C@H](O)C3=C(C)[C@@H](OC(=O)[C@H](O)[C@@H](NC(=O)OC(C)(C)C)c4ccccc4)C[C@@](O)([C@@H](OC(=O)c4ccccc4)[C@H]21)C3(C)C`, the Potency entry in test [1], in test [2] and in test [3] was “inactive” throughout. For the same compound, the Potency in test [4] is 8.91 µM (active).
